Data reported in PubChem BioAssay (Tox21).
Where “and” joins values, the source holds several entries; their conditions need not be identical. Equal values may be shown once. Records with an inconclusive call do not appear. More than one record can exist for a structure, and the calls need not agree. Calls of active or inactive are those of the source. Unless noted, calls follow the shape of the dose curve; as a rule, active = well fitted curve in the direction sought with a large enough effect in the repeat runs; inconclusive = weak or mixed curves; inactive = no such curve, though single readings can be large; an effect the other way counts as inactive or inconclusive.

Tests used:
[1] = qHTS assay to identify small molecule antagonists of the sonic hedgehog signaling (Shh) pathway (AID 1259369; calls by dose curve; also: nearly all actives have a fitted effect of over 45% in size)
How it was run: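 Cells are plated and held 4hr at 37 C, compounds (DMSO) are pinned in, conditioned medium is added to stimulate the pathway, and after 24hr luciferase reagent is added for 30min before luminescence is read.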

[2] = biological target: Estrogen receptor beta (Homo sapiens) (UniProt Q92731); assay: qHTS assay to identify small molecule agonists of the estrogen receptor beta (ER-beta) signaling pathway (AID 1259377; active = well fitted activation curve with a large enough effect in the signal ratio in the repeat runs, not every such curve was filed as active; the % refers to the signal ratio)
How it was run: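 ER-beta-UAS-bla HEK293T (GripTite) cells carrying a UAS-driven beta-lactamase reporter, in medium with 2% charcoal-stripped FBS, were exposed to compounds for 16 hr at 37C; LiveBLAzer B/G FRET substrate was then added and fluorescence read after 2 hours at room temperature.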

[3] = biological target: Estrogen receptor beta (Homo sapiens) (UniProt Q92731); assay: qHTS assay to identify small molecule antagonists of the estrogen receptor beta (ER-beta) signaling pathway (AID 1259378; active = well fitted inhibition curve with a large enough effect in the signal ratio in the repeat runs, not every such curve was filed as active; the % refers to the signal ratio)
How it was run: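 ER-beta-UAS-bla HEK293T (GripTite) cells in 2% charcoal-stripped FBS medium were preincubated 6 hr at 37C, dosed with compound, then stimulated with 1 nM E2 (final) for 16 hr; beta-lactamase reporter read by B/G FRET fluorescence after 2 hr substrate loading.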

[4] = qHTS assay to identify small molecule agonists of the androgen receptor (AR) signaling pathway in the presence of an antagonist - cell viability counter screen (AID 1259379); also: nearly all actives have a fitted effect of over 25% in size; also: potency is read from the fitted curve at half-maximal effect
How it was run: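 Cytotoxicity is assessed by CellTiter-Fluor in MDA-kb2 cells carrying an MMTV-driven luciferase reporter. Cells receive 3.0uM nilutamide plus compounds at 15 concentrations and incubate 16 hr at 37C without CO2 before fluorescence reading.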

[5] = qHTS assay to identify small molecule agonists of the estrogen receptor beta (ER-beta) signaling pathway - cell viability counter screen (AID 1259380); also: nearly all actives have a fitted effect of over 30% in size; also: potency is read from the fitted curve at half-maximal effect
How it was run: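 Cytotoxicity is measured in parallel with the reporter screen: after 16 hr compound exposure at 37C and a 2 hr LiveBLAzer step, CellTiter-Glo is added to the same ER-beta-UAS-bla HEK293T wells and luminescence read after 30 min.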

[6] = biological target: Androgen receptor (Homo sapiens) (UniProt P10275); assay: qHTS assay to identify small molecule agonists of the androgen receptor (AR) signaling pathway in the presence of an antagonist (AID 1259381; calls by dose curve; also: nearly all actives have a fitted effect of over 15% in size)
How it was run: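 Agonist-mode confirmation screen: human MDA-kb2 cells stably expressing luciferase under an MMTV promoter bearing AR and GR response elements, co-treated with 3.0uM nilutamide (final). Luminescence measured after 16hr compound incubation.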

[7] = qHTS assay to identify small molecule antagonists of the estrogen receptor beta (ER-beta) signaling pathway - cell viability counter screen (AID 1259382); also: series mostly up to about 92 µM; nearly all actives have a fitted effect of over 55% in size
How it was run: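 Cytotoxicity counter screen multiplexed with the beta-lactamase antagonist assay: GripTite HEK293T ER-beta-bla cells were treated 16 hr with test chemicals in the presence of 1nM 17-beta-estradiol, and viability was measured by CellTiter-Glo.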

[8] = biological target: Estrogen receptor (Homo sapiens) (UniProt P03372); assay: qHTS assay to identify small molecule agonists of the estrogen receptor alpha (ER-alpha) signaling pathway in the presence of an antagonist (AID 1259383; calls by dose curve; also: top concentration of the series differs between compounds; nearly all actives have a fitted effect of over 15% in size)
How it was run: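 Agonist-mode confirmation in the presence of the ER antagonist ICI-182,780 at 10.0nM final. Breast-derived VM7Luc4E2 reporter cells were exposed to compounds for 22hr, and ERE-driven luciferase was quantified by luminescence.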

[9] = qHTS assay to identify small molecule agonists or antagonists of the thyroid stimulating hormone receptor (TSHR) signaling pathway - wild type cell line counter screen (AID 1259384; calls by dose curve)
How it was run: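 Wild-type HEK293 cells were plated 18 h at 37 C/5% CO2, pin-dosed with compound plus Ro20-1724 medium, held 30 min at room temperature, then given cAMP-d2 and anti-cAMP-cryptate; fluorescence was read after 1 h. Fifteen concentrations, triplicate.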

[10] = biological target: Thyrotropin receptor (Homo sapiens) (UniProt P16473); assay: qHTS assay to identify small molecule antagonists of the thyroid stimulating hormone receptor (TSHR) signaling pathway (AID 1259385; calls by dose curve; also: nearly all actives have a fitted effect of over 20% in size)
How it was run: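 TSHR-HEK293 cells were plated and held 18 h at 37C/5% CO2, then given compound plus Ro20-1724 and stimulated with TSH at 1.5 ng/mL final. After 30 min at room temperature, cAMP was detected with cAMP-d2/anti-cAMP-cryptate (1 h) by fluorescence.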

[11] = qHTS assay to identify small molecule agonists of the estrogen receptor alpha (ER-alpha) signaling pathway in the presence of an antagonist - cell viability counter screen (AID 1259386);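 also: series mostly up to about 92 µM; cells exposed to compounds for 22 h at 37 °C before the viability read; nearly all actives have a fitted effect of over 30% in size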
How it was run: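 Cytotoxicity was measured in parallel with the ERE-luciferase agonist screen, in the same wells. The cells were VM7Luc4E2, which endogenously express ER-alpha, and treatment was with compounds plus 10.0nM ICI-182,780 for 22hr.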

[12] = biological target: Progesterone receptor (Homo sapiens) (UniProt P06401); assay: qHTS assay to identify small molecule agonists of the progesterone receptor (PR) signaling pathway (AID 1346784; calls by dose curve; also: nearly all actives have a fitted effect of over 30% in size)
How it was run: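 PR-UAS-bla HEK 293T cells carrying a UAS-driven beta-lactamase reporter were seeded in medium with 2% charcoal-stripped FBS, preincubated 6 hr at 37C, then exposed to compounds in DMSO for 16 hr; agonism was read by LiveBLAzer B/G FRET fluorescence.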

[13] = biological target: Progesterone receptor (Homo sapiens) (UniProt P06401); assay: qHTS assay to identify small molecule antagonists of the progesterone receptor (PR) signaling pathway (AID 1346795; active = well fitted inhibition curve with a large enough effect in the signal ratio in the repeat runs, not every such curve was filed as active; the % refers to the signal ratio; also: potency is read from the fitted curve at half-maximal effect)
How it was run: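 PR-UAS-bla HEK293T cells carrying a UAS-driven beta-lactamase reporter were plated in medium with 2% charcoal-stripped FBS and rested 6 hr at 37C. Compounds were added with 1 nM R5020 (final) for 16 hr, then FRET substrate loaded 2 hr at room temperature.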

[14] = qHTS assay to identify small molecule antagonists of the progesterone receptor (PR) signaling pathway - cell viability counter screen (AID 1346798); also: series mostly up to about 92 µM; nearly all actives have a fitted effect of over 50% in size
How it was run: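 PR-UAS-bla HEK293T cells in medium with 2% charcoal-stripped FBS were treated with compounds plus R5020 for 16 hr at 37C. Cell viability was then read by CellTiter-Glo luminescence after 30 min at room temperature in the same wells.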

[15] = qHTS assay to identify small molecule agonists of the progesterone receptor (PR) signaling pathway - cell viability counter screen (AID 1346799; calls by dose curve; also: nearly all actives have a fitted effect of over 45% in size)
How it was run: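 PR-UAS-bla HEK293T cells, 3,000 per well in medium with 2% charcoal-stripped FBS, were preincubated 6 hr at 37C, then exposed to compounds for 16 hr; viability was read as CellTiter-Glo luminescence after 30 min at room temperature.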

[16] = qHTS assay to identify small molecule antagonists of the TGF-beta/Smad signaling pathway - cell viability counter screen (AID 1346824); also: nearly all actives have a fitted effect of over 50% in size
How it was run: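 SBE-bla HEK 293T cells were plated overnight at 37 C, then given compounds in DMSO plus TGF-beta1 (added as 0.25 ng/mL solution) for 5 hr. After the bla read, CellTiter-Glo was added to the same wells and luminescence read after 30 min at room temperature.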

[17] = qHTS assay to identify small molecule agonists of the TGF-beta/Smad signaling pathway - cell viability counter screen (AID 1346829); also: top concentration of the series differs between compounds; nearly all actives have a fitted effect of over 45% in size
How it was run: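 HEK 293T SBE-bla line, 5 hr compound exposure at 37 C, multiplexed CellTiter-Glo viability read by luminescence.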

[18] = qHTS assay to identify small molecule agonists of the TGF-beta/Smad signaling pathway (AID 1346859; active = well fitted activation curve with a large enough effect in the signal ratio in the repeat runs, not every such curve was filed as active; the % refers to the signal ratio; also: series mostly up to about 77 µM)
How it was run: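 HEK 293T cells stably carrying a beta-lactamase reporter driven by the Smad binding element were seeded overnight, exposed to DMSO-dissolved compounds for 5 hr at 37 C, 5% CO2, then loaded with FRET substrate for 2 hr at room temperature.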

[19] = biological target: Thyrotropin-releasing hormone receptor (Homo sapiens) (UniProt P34981); assay: qHTS assay to identify small molecule antagonists of the thyrotropin-releasing hormone receptor (TRHR) signaling pathway (AID 1346877; active = well fitted inhibition curve with a large enough effect in the repeat runs, not every such curve was filed as active; also: series mostly up to about 51 µM)
How it was run: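 Antagonism is measured as suppression of the calcium response to 1 nM TRH in TRHR-HEK293 cells that have been dye-loaded for 2 h at 37 °C after overnight plating. Each compound is tested at 15 concentrations in triplicate.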

[20] = biological target: Thyrotropin-releasing hormone receptor (Homo sapiens) (UniProt P34981); assay: qHTS assay to identify small molecule agonists of the thyrotropin-releasing hormone receptor (TRHR) signaling pathway (AID 1346891; calls by dose curve; also: series mostly up to about 58 µM)
How it was run: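 TRHR-expressing HEK293 cells were plated 18 h at 37 °C/5% CO2, loaded with calcium dye 2 h at 37 °C, then given compound in DMSO; fluorescence was read kinetically for 3 min at 1 s intervals.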

Measured: Potency

Thyrotropin receptor (Homo sapiens), sequence (P16473 whole entry, looked up): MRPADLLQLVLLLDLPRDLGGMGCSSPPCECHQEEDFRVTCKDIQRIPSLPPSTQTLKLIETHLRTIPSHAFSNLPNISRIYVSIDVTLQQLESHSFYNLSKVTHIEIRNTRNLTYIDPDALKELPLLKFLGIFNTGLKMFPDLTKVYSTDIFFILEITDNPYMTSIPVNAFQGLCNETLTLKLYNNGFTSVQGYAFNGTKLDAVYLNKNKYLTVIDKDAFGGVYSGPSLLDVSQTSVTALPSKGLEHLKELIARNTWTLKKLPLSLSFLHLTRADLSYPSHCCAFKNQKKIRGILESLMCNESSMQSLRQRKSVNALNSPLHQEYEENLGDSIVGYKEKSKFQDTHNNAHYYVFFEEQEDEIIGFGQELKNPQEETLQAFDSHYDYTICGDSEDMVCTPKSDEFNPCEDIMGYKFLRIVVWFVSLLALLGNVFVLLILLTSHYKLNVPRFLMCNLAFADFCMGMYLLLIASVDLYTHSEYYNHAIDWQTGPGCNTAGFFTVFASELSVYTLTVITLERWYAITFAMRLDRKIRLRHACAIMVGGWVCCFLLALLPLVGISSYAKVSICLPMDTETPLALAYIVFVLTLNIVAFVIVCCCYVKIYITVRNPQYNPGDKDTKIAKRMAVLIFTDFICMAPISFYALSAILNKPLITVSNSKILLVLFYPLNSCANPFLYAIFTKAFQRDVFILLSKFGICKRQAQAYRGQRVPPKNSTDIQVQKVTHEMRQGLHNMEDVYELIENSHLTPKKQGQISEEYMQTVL
Thyrotropin-releasing hormone receptor (Homo sapiens), sequence (P34981 whole entry, looked up): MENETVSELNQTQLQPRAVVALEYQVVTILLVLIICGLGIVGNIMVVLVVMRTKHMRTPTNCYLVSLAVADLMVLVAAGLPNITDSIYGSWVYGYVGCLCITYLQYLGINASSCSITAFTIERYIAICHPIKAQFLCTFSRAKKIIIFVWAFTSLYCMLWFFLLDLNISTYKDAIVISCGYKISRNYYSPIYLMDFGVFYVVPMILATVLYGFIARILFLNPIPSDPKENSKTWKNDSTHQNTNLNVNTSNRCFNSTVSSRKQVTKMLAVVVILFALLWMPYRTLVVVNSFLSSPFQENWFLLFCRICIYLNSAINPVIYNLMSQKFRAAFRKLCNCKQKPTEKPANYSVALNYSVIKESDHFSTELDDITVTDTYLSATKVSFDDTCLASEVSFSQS
Estrogen receptor (Homo sapiens), sequence (P03372 whole entry, looked up): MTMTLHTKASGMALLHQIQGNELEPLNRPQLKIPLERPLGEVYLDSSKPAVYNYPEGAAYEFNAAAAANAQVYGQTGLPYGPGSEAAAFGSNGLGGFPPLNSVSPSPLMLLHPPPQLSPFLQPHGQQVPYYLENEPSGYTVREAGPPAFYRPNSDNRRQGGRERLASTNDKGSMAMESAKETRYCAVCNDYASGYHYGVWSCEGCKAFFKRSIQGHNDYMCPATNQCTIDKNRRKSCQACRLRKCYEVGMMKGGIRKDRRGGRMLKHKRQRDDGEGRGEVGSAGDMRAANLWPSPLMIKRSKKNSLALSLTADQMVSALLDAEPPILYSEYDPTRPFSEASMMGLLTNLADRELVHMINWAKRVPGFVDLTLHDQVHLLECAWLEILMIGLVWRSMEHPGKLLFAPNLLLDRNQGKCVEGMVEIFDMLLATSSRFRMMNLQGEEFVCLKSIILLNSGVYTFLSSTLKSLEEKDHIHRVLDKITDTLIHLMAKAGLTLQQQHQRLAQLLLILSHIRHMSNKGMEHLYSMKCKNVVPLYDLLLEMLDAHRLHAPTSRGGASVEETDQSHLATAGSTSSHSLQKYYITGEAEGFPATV
Androgen receptor (Homo sapiens), sequence (P10275 whole entry, looked up): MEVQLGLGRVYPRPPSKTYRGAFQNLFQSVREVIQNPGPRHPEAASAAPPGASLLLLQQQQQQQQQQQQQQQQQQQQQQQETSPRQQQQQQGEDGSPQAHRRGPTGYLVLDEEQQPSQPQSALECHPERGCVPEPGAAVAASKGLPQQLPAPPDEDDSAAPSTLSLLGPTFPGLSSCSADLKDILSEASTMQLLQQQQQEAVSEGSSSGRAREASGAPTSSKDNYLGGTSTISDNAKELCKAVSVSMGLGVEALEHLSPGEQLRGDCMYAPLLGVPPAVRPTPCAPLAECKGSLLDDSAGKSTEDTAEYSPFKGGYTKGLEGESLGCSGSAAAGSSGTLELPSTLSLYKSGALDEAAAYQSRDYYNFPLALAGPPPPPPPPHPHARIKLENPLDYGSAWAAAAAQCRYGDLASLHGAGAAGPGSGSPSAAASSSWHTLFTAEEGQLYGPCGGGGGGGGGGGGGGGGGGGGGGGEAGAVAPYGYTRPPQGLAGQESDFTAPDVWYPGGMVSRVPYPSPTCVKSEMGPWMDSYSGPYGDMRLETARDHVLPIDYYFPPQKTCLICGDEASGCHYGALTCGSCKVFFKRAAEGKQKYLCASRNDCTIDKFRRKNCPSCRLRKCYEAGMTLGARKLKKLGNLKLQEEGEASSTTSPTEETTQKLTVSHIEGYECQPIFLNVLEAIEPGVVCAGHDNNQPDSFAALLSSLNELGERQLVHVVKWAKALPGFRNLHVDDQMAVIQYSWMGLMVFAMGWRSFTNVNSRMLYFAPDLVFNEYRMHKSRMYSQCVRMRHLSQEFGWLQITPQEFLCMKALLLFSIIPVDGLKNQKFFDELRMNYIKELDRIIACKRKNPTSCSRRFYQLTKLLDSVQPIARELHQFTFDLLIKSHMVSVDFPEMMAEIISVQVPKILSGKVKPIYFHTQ
Progesterone receptor (Homo sapiens), sequence (P06401 whole entry, looked up): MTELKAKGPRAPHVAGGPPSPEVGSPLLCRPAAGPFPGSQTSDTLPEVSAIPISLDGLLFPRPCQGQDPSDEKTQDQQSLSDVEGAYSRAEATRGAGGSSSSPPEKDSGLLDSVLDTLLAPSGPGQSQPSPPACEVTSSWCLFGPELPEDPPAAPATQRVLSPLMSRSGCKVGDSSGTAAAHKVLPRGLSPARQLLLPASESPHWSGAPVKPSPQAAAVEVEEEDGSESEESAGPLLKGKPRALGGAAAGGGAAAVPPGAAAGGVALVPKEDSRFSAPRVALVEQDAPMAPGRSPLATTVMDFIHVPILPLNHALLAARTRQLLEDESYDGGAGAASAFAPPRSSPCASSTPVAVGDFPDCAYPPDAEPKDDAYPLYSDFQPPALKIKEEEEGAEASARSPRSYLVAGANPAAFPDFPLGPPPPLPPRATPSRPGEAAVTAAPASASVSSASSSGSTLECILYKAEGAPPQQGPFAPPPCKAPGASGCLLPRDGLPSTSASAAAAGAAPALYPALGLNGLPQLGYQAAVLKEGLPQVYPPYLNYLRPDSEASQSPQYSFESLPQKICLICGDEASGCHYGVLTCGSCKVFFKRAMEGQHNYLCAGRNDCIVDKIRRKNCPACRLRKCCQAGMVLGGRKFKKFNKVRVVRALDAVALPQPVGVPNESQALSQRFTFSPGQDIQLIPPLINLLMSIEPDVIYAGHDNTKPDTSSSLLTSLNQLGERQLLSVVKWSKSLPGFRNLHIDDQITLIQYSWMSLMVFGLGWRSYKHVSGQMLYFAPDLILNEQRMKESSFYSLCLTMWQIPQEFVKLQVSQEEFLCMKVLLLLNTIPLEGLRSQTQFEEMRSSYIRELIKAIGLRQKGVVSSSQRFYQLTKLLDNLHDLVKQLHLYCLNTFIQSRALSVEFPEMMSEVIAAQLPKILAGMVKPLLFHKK
Estrogen receptor beta (Homo sapiens), sequence (Q92731 whole entry, looked up): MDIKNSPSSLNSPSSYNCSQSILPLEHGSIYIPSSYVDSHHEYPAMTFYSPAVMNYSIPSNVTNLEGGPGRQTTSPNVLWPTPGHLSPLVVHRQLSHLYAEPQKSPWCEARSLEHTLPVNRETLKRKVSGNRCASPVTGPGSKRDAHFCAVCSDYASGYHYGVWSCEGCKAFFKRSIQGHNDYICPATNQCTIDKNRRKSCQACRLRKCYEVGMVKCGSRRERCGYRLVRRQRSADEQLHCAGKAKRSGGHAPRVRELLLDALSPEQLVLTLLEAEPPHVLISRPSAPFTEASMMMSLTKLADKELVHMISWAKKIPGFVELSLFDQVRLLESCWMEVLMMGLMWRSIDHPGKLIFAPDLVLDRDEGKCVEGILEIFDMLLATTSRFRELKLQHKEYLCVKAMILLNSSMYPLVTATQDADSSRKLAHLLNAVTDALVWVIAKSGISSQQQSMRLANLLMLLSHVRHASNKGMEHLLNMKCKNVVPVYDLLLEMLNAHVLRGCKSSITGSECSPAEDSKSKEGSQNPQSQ

CCOc1ccccc1C(N)=O
inactive and 26.6 µM (active): [13]
inactive: all other assays above

O=C1NCC2(CCN(CCc3ccccc3)CC2)O1
not listed: [6] | [13] | [20]
inactive: all other assays above

C=C(C)C1CC=C(C)C(OC(C)=O)C1 (stereo unspecified)
not listed: [6] | [19] | [20]
inactive: all other assays above

COc1nc(C)nc(Cl)c1NC1=NCCN1
not listed: [6] | [10]
inactive: all other assays above

O=Cc1ccc(Cl)cc1
not listed: [8] | [13] | [20]
inactive: all other assays above

Clc1ccc2c(c1)C(N1CCNCC1)=Nc1ccccc1O2
active: [4] 61.1 µM and 29.8 µM | [5] 30.6 µM and 23.7 µM
not listed: [6] | [12] | [13]
inactive: all other assays above
